Screening data from PubChem BioAssay.
FEN1 inh: human FEN1 inhibition. Recombinant FEN1 flap cleavage, fluorescence, 15 min. Potency, µM (series often up to 114 µM), without a hit: top-dose activity change, negative = inhibition, usual class: inhibitors. actives 0.35% (n = 390,000); further: on the % scale 0 is the no-effect control and ±100 the full control effect; nearly all actives have a fitted effect of over 65% in size
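Quantitative HTS format: each compound was titrated, incubated with 10 nM nuclease for 15 min at room temperature, then challenged with flap substrate at 50 nM final. Signal change over 15 min gave concentration–effect curves.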
POLB inh: inhibitors of human DNA polymerase beta; actives 1.3% (n = 340,000); AID 485314; Potency, µM (highest dose often 114 µM), without a hit: at the top dose activity change, negative = inhibition, actives largely listed as inhibitors; P06746; Pol beta primer extension/strand displacement, fluorescence kinetic; further: on the % scale 0 is the no-effect control and ±100 the full control effect
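Human Pol beta at 10 nM; strand-displacement substrate 50 nM final. Compound exposure 15 min at room temperature before start, reaction 10 min at room temperature.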
POLK inh: blocks human DNA polymerase kappa activity; purified Pol kappa, fluorescent DNA synthesis assay, 10 min; AID 588579; actives 0.53% (n = 400,000); Potency, µM (titrated, usually from 107 µM), without a hit: at the highest dose activity, negative = inhibition, most hits filed as inhibitors; further: on the % scale 0 is the no-effect control and ±100 the full control effect
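10 nM Pol kappa was preincubated with compounds for 15 min at room temperature. Reaction started with 50 nM (final) substrate. Fluorescence read kinetically at 0 and 10 min.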
PGK inhibitor: T. brucei PGK inhibition; P07378; PGK/GAPDH coupled, Kinase-Glo luminescence, 60 min; Potency, µM (doses to about 57.5 µM), inactives show at the highest dose activity change, negative = inhibition, usual class: inhibitors; actives 0.043% (n = 380,000); AID 602233; further: on the % scale 0 is the no-effect control and ±100 the full control effect; nearly all actives have a fitted effect of over 60% in size
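Luminescent ATP detection (Kinase-Glo Plus) follows a 60-minute room-temperature incubation, with wells lacking PGK as controls. Buffer: 100 mM TEA (pH 7.6), 5 mM MgCl2, 0.01% Tween-20. Coupling enzyme GAPDH (100 nM final) supplies unstable 1,3-BPG in-well.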
POLI inh: DNA polymerase iota (human) inhibition; Q9UNA4; Pol iota fluorescent replication assay, 10 min; Potency, µM (top dose mostly 115 µM), for the others: at the top dose activity, negative = inhibition, usual class: inhibitors; actives 1% (n = 390,000); AID 588590
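Pol iota at 10 nM preincubated 15 min with compounds at room temperature; reaction started with fluorescent substrate, 50 nM final. Fluorescence read kinetically at 0 and 10 min; buffer-only wells as negative control.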
POLH inh: inhibitors of human DNA polymerase eta; Q9Y253; recombinant Pol eta, fluorescent DNA replication assay; Potency, µM (series often up to 114 µM), without a hit: at the highest dose activity change, negative = inhibition, most hits filed as inhibitors; actives 1.2% (n = 390,000); AID 588591; further: on the % scale 0 is the no-effect control and ±100 the full control effect
Target sequence (Q9Y253 whole entry, looked up): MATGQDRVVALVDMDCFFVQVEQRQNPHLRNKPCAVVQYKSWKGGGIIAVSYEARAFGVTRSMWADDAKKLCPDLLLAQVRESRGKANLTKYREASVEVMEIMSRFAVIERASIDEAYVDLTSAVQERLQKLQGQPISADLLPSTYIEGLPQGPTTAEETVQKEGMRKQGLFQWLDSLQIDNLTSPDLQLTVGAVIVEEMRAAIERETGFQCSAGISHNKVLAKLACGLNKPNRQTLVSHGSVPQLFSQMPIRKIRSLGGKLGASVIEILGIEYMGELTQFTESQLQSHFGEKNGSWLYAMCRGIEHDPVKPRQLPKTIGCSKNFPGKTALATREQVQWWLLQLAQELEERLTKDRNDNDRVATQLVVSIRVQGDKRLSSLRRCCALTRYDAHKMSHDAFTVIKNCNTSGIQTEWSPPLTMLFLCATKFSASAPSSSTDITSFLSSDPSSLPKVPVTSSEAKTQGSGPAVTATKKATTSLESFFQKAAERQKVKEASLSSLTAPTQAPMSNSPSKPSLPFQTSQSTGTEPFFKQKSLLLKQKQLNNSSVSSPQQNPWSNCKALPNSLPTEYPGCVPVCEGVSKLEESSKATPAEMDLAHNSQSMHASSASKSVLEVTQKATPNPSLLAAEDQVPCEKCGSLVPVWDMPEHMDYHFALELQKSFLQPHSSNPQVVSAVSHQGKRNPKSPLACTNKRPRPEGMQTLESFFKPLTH
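Fluorescent replication assay: 50 nM final substrate added after a 15 min room-temperature compound preincubation with 10 nM enzyme. Signal taken at 0 min and again at 10 min.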
The depositor's hits bear a star; i = inactive; ? = inconclusive; / = not tested or not shown; ! = not confirmed by another sample; [ ] = remark or other dose. This is a sample that favours compounds with a hit; in the whole collection about 2.4% have one here. The call rests on the fitted dose curve; in most records, active means well fitted curve in the direction sought with a large enough effect; inconclusive means small, poorly fitted or top-dose-only effect, or another doubt; inactive means no such curve, though single readings can be large; an effect the other way counts as inactive or inconclusive. Potency means the concentration at half of the fitted maximal effect.

SMILES	FEN1 inh	POLB inh	POLK inh	PGK inhibitor	POLI inh	POLH inh
COc1ccc2c(c1)CCc1c-2nc2ccccc2c1N1CCOCC1	50µM*	?	-25%	-1%	109%	-9%
O=c1cc(-c2ccc(O)cc2)oc2cc(O)c([C@@H]3O[C@H](CO)[C@@H](O)[C@H](O)[C@H]3O)c(O)c12	-6%	/	-10%	-5%	2%	9%
COc1ccc(/C=C\c2onc(C)c2S(=O)(=O)N2CCC(C(=O)Nc3ccc(F)cc3F)CC2)cc1	-8%	14%	-2%	-14%	24%	-15%
COc1ccc(S(=O)(=O)N2CCN(c3ccccc3F)CC2)cc1-c1noc(C)n1	?	8.9µM*	-17%	i	88%	-14%
Cc1ccc(S(=O)(=O)Nc2cc(=O)[nH]c(SCC(=O)Nc3ccccc3Cl)n2)cc1	-3%	?	5%	-10%	-14%	-21%
O=C1NC(=O)/C(=C/c2ccc3c(c2)OC(F)(F)O3)S1	/	/	-5%[60.1 µM]	/	/	/
CCOC(=O)c1cnc2c(Cl)cc(Cl)cc2c1Nc1ccccc1OC	18%	-2%	-5%	1%	0%	2%
CCC(=O)NC(=S)Nc1ccc(-c2nc3ccccc3s2)cc1	-3%	-13%	-8%	i	2%	5%
Cc1cnc2ccccc2c1/C=C/c1ccc(N(C)C)cc1	-23%	/	-7%	/	23%	/
Cc1nc2ccccc2n1CCc1nc2c3ccccc3nc(SCC(=O)NCc3ccco3)n2n1	-17%	40µM*	-7%	-9%	?	?
COc1cc(/C=C2/SC(=NCc3ccccc3)N(Cc3ccccc3)C2=O)ccc1O	-22%	2%	-3%	-9%	?	-14%
Cc1ccc(/C=N/NC(=O)C(O)c2ccccc2)o1 (configuration not stated)	-11%	7%	-10%	2%	11%	-18%
CC(=O)[C@]1(O)Cc2c(O)c3c(c(O)c2[C@@H](O[C@H]2C[C@H](N)[C@H](O)[C@H](C)O2)C1)C(=O)c1ccccc1C3=O	/	14µM*	27µM*	i	7.9µM*	14µM*
CCOC(=O)C1=C(c2ccccc2)N=c2s/c(=C\c3ccco3)c(=O)n2C1c1cccs1 (configuration not stated)	-17%	10µM*	?	-2%[11.5 µM]	20µM*	79µM*
CCC(=O)Nc1ccc(NC(=S)NC(=O)/C=C/c2ccccc2)cc1	-20%	10µM*	-27%	1%	?	?
O=C(O)c1ccc(NC2=C(Cl)C(=O)c3ccccc3C2=O)cc1	-33%	-12%	-7%	-8%	?	?
C/C=C/C=C/[C@H]1Cc2cc(O)cc(O)c2O1	/	50µM*	/	/	/	/
COc1ccc(Cl)cc1NC(=O)CSc1sc2c(O)cc(=O)[nH]c2c1C#N	-36%	-14%	?	-13%	25µM*	25µM*
CC(=O)[C@]1(O)Cc2c(O)c3c(c(O)c2[C@@H](O[C@H]2C[C@H](N)[C@H](O)[C@H](C)O2)C1)C(=O)c1c(O)cccc1C3=O	/	/	10µM*	/	/	/
CN(C)c1ccc(C=NC2CCc3ccccc32)cc1 (configuration not stated)	12%	/	11%	/	16%	/
Cc1cc(C(=O)COC(=O)c2ccc(O)cc2)c(C)n1CC1CCCO1 (configuration not stated)	-5%	29%	?	-5%	89µM*	-24%
CCOc1ccc(NC(=O)CCS(=O)(=O)c2ccc(Br)s2)cc1	-4%	28µM*	-28%	-16%	8%	?
Cc1ccc(NC(=O)c2sc3nc4c(cc3c2N)CN(Cc2ccccc2)CC4)cc1	13%	25%	-12%	11%	46%	-3%
O=C(O)c1ccc(Cl)c2c1C1C=CCC1C(c1ccccn1)N2 (configuration not stated)	/	8.9µM*	/	/	/	/
Cc1ccc(NC(=O)CN2C(=O)S/C(=C\c3cc(C)n(C)c3C)C2=O)cc1	2%	4%	0%	i	8%	6%
SMILES	FEN1 inh	POLB inh	POLK inh	PGK inhibitor	POLI inh	POLH inh
O=C1C([N+](=O)[O-])=C(O)c2cccc3cccc1c23	/	11µM*	/	/	/	/
COc1cccc(C(=O)NN2CC(O)=C(c3nc(C)cs3)C2=N)c1	21%	0%	-2%	5%	10%	?
COc1ccc2nc(SCC(C)=O)c(C#N)cc2c1	-15%	-28%	-11%	-6%	-18%	1%
C1=CC2c3ccccc3NC(c3ccncc3)C2C1 (configuration not stated)	-10%	11%	-19%	4%	?	?
Cc1ccc(S(=O)(=O)N2CCN(c3nc(-c4cncnc4)nc4ccccc34)CC2)cc1	-7%	/	-5%	/	-2%	/
Cc1ccc2oc(=O)c(/C=C(\O)c3sc(C)nc3C)nc2c1	-5%	83%	-2%	i	110%	-16%
COc1ccc(C2=CC(c3ccc(F)cc3)n3ncc(C(=O)Nc4ccc(C)cc4)c3N2)cc1 (configuration not stated)	10%	-1%	-2%	0%	18%	-15%
Cc1ccc(NCc2cccn2-c2nnc(N3CCC(C(=O)NCCc4ccc(Cl)cc4)CC3)s2)cc1	-5%	8%	4%	/	0%	/
O=C(O)c1cccc(NC(=S)NC(NC(=O)c2cccc([N+](=O)[O-])c2)C(Cl)(Cl)Cl)c1 (configuration not stated)	-9%	?	-9%	-29%	11%	56µM*
COCc1c(Br)c(C)nc(OCC(=O)N/N=C/c2ccc(C)o2)c1C#N	16%	17%	-1%	4%	0%	-17%
COc1ccc(OC)c(NC(=O)c2noc3c2CCCC3)c1	?	30%	-5%	i	-1%	11%
CC(C)(C)c1nnc2sc(SC/C(O)=C(\C#N)c3nc4ccccc4[nH]3)nn2c1=O	4%	-21%	-17%	-7%	-26%	20µM*
COC(=O)c1sc(NC(=S)NNC(=O)c2c(Br)c(C)nn2C)c(C(=O)OC)c1C	-24%	22µM*	-35%	-3%	?	50µM*
CCOc1ccccc1Nc1nc(-c2cccc(Cl)c2)c2c(n1)-c1ccccc1OC2	50µM*	40µM*	89µM*	-4%	-18%	-13%
CNC(=O)CSc1nnc(-c2ccco2)n1-c1ccccc1	-4%	?	4%	-8%	8%	-21%
COc1ccc(C(=O)O/N=C(/c2ccccc2)c2ccncc2)cc1	-15%	2%	-3%	-7%	11%	-7%
CCn1cc(C(=O)NCCN(CC(C)C)CC(C)C)c(=O)c2cc(S(=O)(=O)N(C)C3CCCCC3)ccc21	-6%	-19%	1%	-7%	4%	-36%
Cc1nn(C(C)(C)C)c(NC(=O)c2ccccc2)c1C#N	15%	-3%	-5%	/	-22%	-7%
CCOc1cc(/C=C2\N=C(SCC)SC2=O)cc([N+](=O)[O-])c1OC(C)=O	?	16µM*	?	-21%	?	45µM*
CC(=O)c1cccc(NC(=O)COC(=O)c2ccccc2OCc2cccc(Br)c2)c1	-11%	/	-3%	/	?	/
